Rows were chosen to be rich in hits. Some 12% of all compounds tested hit in one or more screens of this group.
PLK1 PBD block: PLK1 (human) polo-box domain binding inhibition. P53350. Plk1 PBD binding of FITC phosphopeptide, fluorescence polarization. Potency, µM, without a hit: max response, negative = inhibition, most hits filed as inhibitors. 2.8% of 360,000 active; also: series mostly up to about 57 µM; % is scaled to controls: 0 for no effect and ±100 for the full control effect; nearly all actives have a fitted effect of over 65% in size
Sfp PPTase inh: inhibitors of Bacillus subtilis Sfp phosphopantetheinyl transferase; Q9F4F7; Biochemical Sfp PPTase activity, qHTS; Potency, µM, inactives show largest response in the series, negative = inhibition, hits mostly inhibitors; 3.5% of 310,000 active; AID 1490;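 also: the enzyme is Sfp with the accession as filed and its product quenches rhodamine fluorescence; 0% = enzyme reaction without inhibitor and -100% = no enzyme wells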
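Sfp 15 nM + cpd, 15 min RT; start w/ rhodamine-CoA 5 uM, BHQ-2-YbbR 12.5 uM (final); 50 mM Hepes pH 7.6, 10 mM MgCl2, 0.01% NP-40, 0.01% BSA; read 525/598 nm at 0 and 30 min.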
BAZ2B inh: inhibitors of human BAZ2B bromodomain; Q9UIF8; AlphaScreen BAZ2B-H3K14Ac peptide displacement; Potency, µM (series often up to 114 µM), inactives show at the highest dose activity change, negative = inhibition, actives largely listed as inhibitors; 4.4% of 360,000 active; AID 504333; also: % is scaled to controls: 0 for no effect and ±100 for the full control effect; nearly all actives have a fitted effect of over 60% in size
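AlphaScreen displacement of biotin-H3(5-23)K14Ac peptide (50 nM final) from BAZ2B (50 nM final) in PBS pH 7.4, 0.01% Tween-20; complex preformed 30 min RT, then compounds (top 110 uM) 30 min RT, beads 20 min dark.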
JMJD2A Tudor inh: inhibitors of human JMJD2A Tudor domain. AlphaScreen JMJD2A-Tudor / H3K4me3 peptide binding. Potency, µM (doses to about 114 µM), for inactives: at the highest dose activity change, negative = inhibition, usual class: inhibitors. 4.4% of 390,000 active; also: % is scaled to controls: 0 for no effect and ±100 for the full control effect; nearly all actives have a fitted effect of over 50% in size
Target sequence (O75164 whole entry, looked up, the tested form may be a part): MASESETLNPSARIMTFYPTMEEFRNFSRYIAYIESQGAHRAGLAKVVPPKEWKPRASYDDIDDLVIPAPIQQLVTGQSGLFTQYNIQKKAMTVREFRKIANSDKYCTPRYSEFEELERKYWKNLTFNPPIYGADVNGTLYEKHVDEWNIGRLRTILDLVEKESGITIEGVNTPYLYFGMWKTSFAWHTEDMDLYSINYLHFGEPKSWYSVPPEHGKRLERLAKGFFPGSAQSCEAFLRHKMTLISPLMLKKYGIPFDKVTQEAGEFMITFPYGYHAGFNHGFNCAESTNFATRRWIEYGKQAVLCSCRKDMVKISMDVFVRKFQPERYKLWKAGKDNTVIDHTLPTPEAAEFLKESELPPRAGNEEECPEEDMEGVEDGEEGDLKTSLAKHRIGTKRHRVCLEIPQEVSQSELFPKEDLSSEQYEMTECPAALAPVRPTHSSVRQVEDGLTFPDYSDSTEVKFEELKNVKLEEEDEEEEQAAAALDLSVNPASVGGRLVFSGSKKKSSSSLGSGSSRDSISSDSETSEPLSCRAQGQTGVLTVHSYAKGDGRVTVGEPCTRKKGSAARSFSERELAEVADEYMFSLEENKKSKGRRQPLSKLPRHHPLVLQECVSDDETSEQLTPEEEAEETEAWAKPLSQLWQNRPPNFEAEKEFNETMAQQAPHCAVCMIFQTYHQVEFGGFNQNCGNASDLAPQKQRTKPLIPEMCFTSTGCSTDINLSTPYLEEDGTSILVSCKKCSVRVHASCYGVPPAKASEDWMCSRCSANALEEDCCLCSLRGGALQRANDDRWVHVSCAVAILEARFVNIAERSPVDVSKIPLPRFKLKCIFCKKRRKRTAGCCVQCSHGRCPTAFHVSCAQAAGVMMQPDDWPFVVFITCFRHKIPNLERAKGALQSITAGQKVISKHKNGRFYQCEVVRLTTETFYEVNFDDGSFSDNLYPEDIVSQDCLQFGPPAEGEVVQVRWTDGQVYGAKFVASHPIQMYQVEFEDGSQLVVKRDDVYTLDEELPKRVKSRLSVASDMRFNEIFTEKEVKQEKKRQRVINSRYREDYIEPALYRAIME
G9a block: G9a (human) methyltransferase inhibition; 8.8% of 350,000 active; AID 504332; Q96KQ7; G9a H3K9 monomethylation, AlphaScreen, 2 h; Potency, µM (highest dose often 102 µM), for inactives: top-dose activity, negative = inhibition, most hits filed as inhibitors; also: % is scaled to controls: 0 for no effect and ±100 for the full control effect; nearly all actives have a fitted effect of over 75% in size
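G9a (20 nM) was preincubated 15 min with compound, then reacted 2 h at room temperature with 500 nM biotin-H3K9 peptide and 20 µM SAM. Monomethyl-H3K9 detected by AlphaScreen using anti-H3K9me1 antibody.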
HP1b binding inh: blocks HP1-beta chromodomain binding to methylated histone tails; P83916; AlphaScreen HP1-beta / biotin-H3K9me3 peptide binding; Potency, µM (highest dose often 114 µM), for inactives: top-dose activity change, negative = inhibition, actives largely listed as inhibitors; 0.56% of 390,000 active; also: nearly all actives have a fitted effect of over 70% in size
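AlphaScreen: HP1-beta (50 nM) preformed 30 min with biotin-H3(1-18)K9me3 peptide (50 nM) in PBS pH 7.4, 0.01% Tween-20. Compound added for 30 min at RT, then streptavidin donor/nickel chelate acceptor beads (10 ug/mL) for 30 min.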
Active calls of the source: *; ? = inconclusive; . = no result shown; [ ] = remark or other dose. Calls follow the shape of the dose curve; as a rule, active = well fitted curve in the direction sought with a large enough effect; inconclusive = small, poorly fitted or top-dose-only effect, or another doubt; inactive = no such curve, though single readings can be large; an effect the other way counts as inactive or inconclusive. Potency is read from the fitted curve at half-maximal effect.

SMILES	PLK1 PBD block	Sfp PPTase inh	BAZ2B inh	JMJD2A Tudor inh	G9a block	HP1b binding inh
COc1ccc(S(=O)(=O)n2c([N+](=O)[O-])cnc2C)c(C)c1C	-4%	5%	?	-11%	.	28%
Cc1ccc(NC(=O)Cn2c(=O)n(Cc3nc(-c4ccccc4)no3)c(=O)c3ccccc32)c(C)c1	.	.	-6%	-11%	-8%[59 µM]	18%
COC(=O)c1ccccc1NC(=O)C1=CC(c2ccc3c(c2)OCO3)=NS(=O)(=O)N1C	.	.	-13%	-8%	?	46%
O=C(Cn1nc(Cl)nc1Cl)c1ccc2c(c1)OCCO2	12µM*	6%	-1%	-16%	?	45%
Cc1ccc(C)c(S(=O)(=O)Nc2cc(SCC(=O)O)c(O)c3ccccc23)c1	1.5µM*	3.5µM*	20µM*	40µM*	1.1µM*	?
Cn1cc(C(N)=O)c2ccccc21	-9%	15%	?	-3%	3%	12%
COC(=O)c1sccc1NC(=S)Nc1ccccc1	-8%	19%	-6%	-15%	50µM*	12%
Cc1ccc2cc(CN(Cc3ccco3)C(=S)NCC3CCCO3)c(=O)[nH]c2c1 (stereo not given)	-12%	8%	-31%	-29%	-46%	8%
CC1=C(c2ccc(C)c(C)c2)S(=O)(=O)N=C1N1CCC(C(=O)NCc2ccc(N(C)C)cc2)CC1	.	.	?	?	4%[59 µM]	-29%
Cc1cc(-c2n[nH]c(=S)n2/N=C/c2c[nH]c3ccccc23)n[nH]1	-4%	-29%	-22%	10µM*	0.79µM*	11%
O=C1NC(C(=O)O)=CC(c2ccc([N+](=O)[O-])cc2)N1 (stereo not given)	-4%	8.9µM*	?	18µM*	8.9µM*	11%[57 µM]
CCOC(=O)c1noc2ncnc(Nc3cccc(OC)c3)c12	.	.	-2%	-11%	20%[59 µM]	11%
Cc1ccc(-n2c(N)c(C#N)c(-c3ccccc3)c(C#N)c2=O)cc1	2%	24%	13%	-15%	-1%[59 µM]	33%
CC(C)[C@H](N)c1nnc(SCc2ccc(Cl)cc2)o1	1%	13%	-1%	14µM*	.	21%
CCOc1ccccc1NC(=O)CSc1ccc2nc(-c3ccccc3)cn2n1	.	.	12%	2%	?	35%[57 µM]
O=C(NCCCN1CCCC1=O)C1CCN(S(=O)(=O)c2ccc(Cl)cc2)CC1	-9%	.	4%	-4%	17%[12.7 µM]	28%
Cc1c(CC(=O)NCCCC(=O)O)c(=O)oc2cc3c(cc12)CCC(C)(C)O3	27µM*	6%	0%	?	-7%	7%
CCN(CC(=O)Nc1ccc(OC)cc1)C(=O)c1ccc2c(c1)NC(=O)CS2	-13%	.	5%	-16%	45µM*	-5%
CCOC(=O)c1cc(-c2ccco2)nn1-c1ccc(C)cc1	-9%	?	?	-30%	40µM*	-23%
CN(C)S(=O)(=O)c1cccc(NC(=O)c2ccc(S(=O)(=O)N3CCCCC3)cc2)c1	-1%	.	7%	89µM*	?	19%
O=C(CSCc1ccccn1)Nc1ccccc1	-15%	11%	-2%	2%[11.4 µM]	-31%[59 µM]	34%
CCOC(=O)c1nn(C)c(=S)n(C)c1=O	9%	.	.	-6%	.	31%
CC(CNC(=O)Cn1c(-c2cccs2)cc2ccccc21)c1ccccc1 (stereo not given)	.	.	1%	-1%	-2%[59 µM]	51%
Cc1ccc(/C=N/N2CCN(c3ccncc3S(=O)(=O)N3CCCCC3)CC2)cc1	-4%	-27%	-4%	?	19%[2.33 µM]	19%
O=C1c2ccccc2C(O)(c2ccccc2)N1CCc1ccccc1 (stereo not given)	1%	7%	0%	-7%	26%	41%

From PubChem
